Results on 40 compounds are retold here after PubChem BioAssay (NCI).

Molecules are shown by their SMILES. Compounds without any hit were thinned out: in the full panel of roughly 83,000, 20% have a hit.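 Testing used 96-well plates and a 48-hour single-concentration exposure. Example: -40 means 40% of the starting cells died.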 Values without a mark were called inactive. Calls of active or inactive are those of the source.

The assay deals with HL-60(TB) leukemia. Kind of assay: NCI-60 one-dose screen, 48 h (100 = growth as untreated, 0 = no growth, -100 = all killed). The following applies: 10 µM unless noted. Here is the method:
Growth inhibition of the HL-60(TB) human tumor cell line is measured as a screen for anti-cancer activity. Cells are grown in 96 well plates and exposed to the test compound for 48 hours. Compounds are tested at a single concentration, which is 10^-5 M for most compounds. The reported endpoint is percent growth (GI% or GIPRCNT), where numbers from 0 - 100% represent growth inhibition, and numbers from -100% - 0 represent cell death. For example, a value of 40 represents 60% growth inhibition. A value of 0 means no net growth occurred over the course of the experiment. A value of -40 indicates 40% of cells at the beginning of the experiment died by the end of the experiment. A value of -100 means all cells are dead at the end of the experiment.
NCI-60 Human Tumor Cell Lines Screen was performed using the standard one-dose NCI protocol, which is described in more detail at https://dtp.cancer.gov/discovery_development/nci-60/default.htm.
Compounds with GIPRCNT values below 10 were considered active. Activity score was based on GIPRCNT using the following formula: […]
Score is 0 for GIPRCNT values of 100 or above, 50 for GIPRCNT values of 0, and 100 for GIPRCNT values of -100.
Consider `CN1C(=O)N(C)C2Nn3c(s/c(=C4\C(=O)N(CCc5ccccc5)c5ccccc54)c3=O)=NC21` (stereo not given), for which the growth was 56.9%.

Consider `COC(=O)CCCCN=Cc1c(O)c(O)c(C(C)C)c2cc(C)c(-c3c(C)cc4c(C(C)C)c(O)c(O)c(C=NCCCCC(=O)OC)c4c3O)c(O)c12`, for which the growth was 10.9%.

On to `O=C(Nc1cccc(Br)c1)c1cc(=O)[nH]c2ccccc12`, for which the growth was 108%.

Take `C=CCn1c(SCC(=O)Nc2ccc(/C(C)=N\O)cc2)nnc1-c1cc(-c2ccc(OC)cc2)nc2ccccc12`: the growth is -39.2% (active).

For `CCCCNC(=O)c1cc(NCc2cc(O)ccc2O)ccc1O`, the growth was 3.56% (active).

As for `Cn1c(O)c(C(/C=C/c2ccccc2)=Nc2ccccc2N)c(=O)n(C)c1=O`, the growth was -39.4% (active).

With `COCCOC(C)C(/C=N/NC(N)=S)=N/NC(N)=S` (stereo not given), the growth is 81.6%.

Take `C1CN1c1nc(N2CC2)nc(N2CC2)n1`: the growth was 0.901% (active).

As to `COc1ccc(Nc2ncnc3c2c(SC)nn3-c2ccccc2)cc1`, the growth is 90.5%.

As to `Cc1ccc(S(=O)(=O)N2CCN(C(=O)CSc3nc4ccc(C)cc4[nH]3)CC2)cc1`, the growth is -1.47% (active).

With `Cc1[nH]n(C(=O)c2ccncc2)c(=O)c1N=Nc1ccc(S(=O)(=O)Nc2ccncn2)cc1`, the growth is 91.3%.

For the compound `Nc1ncnc2c1ccn2-c1cccc(NC(=O)c2ccc(N3CCOCC3)c(C(F)(F)F)c2)c1`, the growth is 54.1%.

On to `COC(=O)C1NC(=S)N(c2ccc(Cl)cc2)C1/C=C/c1ccccc1` (stereo not given), for which the growth was 92.8%.

Consider `COc1ccc(-c2cn(-c3ccc(Cl)cc3)c(=S)[nH]2)cc1OC`, for which the growth was 56.1%.

As for `O=C(Oc1c(Cl)c(Cl)c(Cl)c(Cl)c1Cl)C1CCCN1C(=O)OCc1ccccc1` (stereo not given), the growth was -12.5% (active).

On to `COC(=O)/C(CCC=C(C)C)=C1\[C@@H](OC(C)=O)C[C@@]2(C)[C@H]1C/C(=N/O)[C@H]1[C@@]3(C)CC/C(=N\O)[C@@H](C)[C@@H]3CC[C@@]12C`, for which the growth was 89.3%.

In the case of `NS(=O)(=O)c1ccc(Br)cc1`, the growth is 96.2%.

Turning to `ClCc1cccc(CSc2ncnc3c2ncn3Cc2cccc(CCl)c2)c1`, the growth is 23.7%.

For the compound `CN1CCN(c2cnc(C(=O)Nc3cc(F)cc4cccnc34)cn2)CC1`, the growth was 6.72% (active).

Consider `CCCCCCCCCCCCNC(=S)N/N=C/c1ccc(Cl)c(Cl)c1`, for which the growth is 116%.

Consider `Cn1c2ccc(Br)cc2c2c3c(c4c5ccccc5[nH]c4c21)C(=O)N(O)C3=O`, for which the growth was -58.6% (active).

For the compound `CC(CCC(=O)O)[C@H]1CCC2C3C(=O)C[C@@H]4CC(=O)CC[C@]4(C)C3CC(=O)[C@@]21C` (stereo not given in full), the growth was 106%.

In the case of `C=CCSC(CC)(CC)C(=O)NC`, the growth was 89.3%.

`CCOC(=O)c1cnc2c(C)cccc2c1Nc1ccc(C(C)=O)cc1`: the growth is -43.5% (active).

With `CN=S(=O)(OCCCCCOS(=O)(=NC)c1ccc(C)cc1)c1ccc(C)cc1` (stereo not given), the growth is 70.7%.

For the compound `COc1cccc(/C=N/NC(=O)c2cnn3c2NC(c2ccccc2)C3)c1Oc1ccccc1` (stereo not given), the growth is 74.6%.

Turning to `CC(C)(C)NCC(O)c1ccccc1Cl` (stereo not given), the growth is 1.68% (active).

`Cc1ccc2[nH]c(=O)cc(-n3nncc3COc3ccc(C=O)cc3)c2c1`: the growth was 107%.

As to `CC(=O)Nc1cc(C(c2ccccc2)c2ccccc2)cc(C(c2ccccc2)c2ccccc2)c1C`, the growth was 53.1%.

Turning to `COc1ccc(NC(=O)Cc2nc3nc4sc(C)c(C)c4c(=O)n3[nH]2)cc1`, the growth was 109%.

On to `Cn1c2c(c3ccc(Cl)c(Cl)c31)C(C#N)C1(CCNCC1)NC2=O` (stereo not given), for which the growth is 4.92% (active).

For the compound `O=C1/C(=C(/c2ccccc2)N2CCOCC2)Cc2ccccc21`, the growth is 27.5%.

With `O=C1OC(Oc2ccccc2)(c2ccccc2)c2ccccc21` (stereo not given), the growth was 83.8%.

`COC1/C=C/OC2(C)Oc3c(C)c(O)c4c(O)c(c(C=NOC(c5ccccc5)c5ccccc5)c(O)c4c3C2=O)NC(=O)/C(C)=C/C=C/C(C)C(O)C(C)C(O)C(C)C(OC(C)=O)C1C` (stereo not given): the growth was -13.8% (active).

Regarding `N#Cc1cccc(C2C3=C(COC3=O)N(CCO)c3cc4c(cc32)CCC4)c1` (stereo not given), the growth is -27.2% (active).

Consider `Cc1cc(Cl)ccc1Nc1nc(C(F)(F)F)ccc1C(=O)N/N=C/c1ccccc1Cl`, for which the growth is 12.5%.

In the case of `CCN(CC)c1ccc(/C=C2\SC(=O)C(Nc3nnc(-c4cccnc4SCc4ccccc4)o3)C2=O)cc1` (stereo not given), the growth was 19.4%.

As for `COc1ccc2nc(-c3ccc(-c4noc(-c5ccc(Cl)cc5)n4)cc3)[nH]c2c1`, the growth was 104%.

Consider `O=c1nc2oc3ccc4ccccc4c3cc-2s1`, for which the growth is -29.2% (active).

In the case of `CCCCC(CC)COC(C)=O` (stereo not given), the growth was 100%.
